# Assay results reported in paper PMC7862700, “An all-to-all approach to the identification of sequence-specific readers for epigenetic DNA modifications on cytosine”.
# Legend:
# Experiment in all cases: DAPPL (digital affinity profiling via proximity ligation, sequencing); 10 mM Tris-HCl pH 7.5, 50 mM NaCl, 1 mM DTT, 4% glycerol, room temperature, 30 min; GST-TFs on glutathione beads, 16-mer random dsDNA library, 0.1% formaldehyde crosslink after washing; high values mean tight binding
# FEV = biological target: T1, FEV (Homo sapiens, UniProt Q99581 1-238); conditions: protein: recombinant; tags: N-terminal GST; dsDNA, one strand shown
# T1 sequence: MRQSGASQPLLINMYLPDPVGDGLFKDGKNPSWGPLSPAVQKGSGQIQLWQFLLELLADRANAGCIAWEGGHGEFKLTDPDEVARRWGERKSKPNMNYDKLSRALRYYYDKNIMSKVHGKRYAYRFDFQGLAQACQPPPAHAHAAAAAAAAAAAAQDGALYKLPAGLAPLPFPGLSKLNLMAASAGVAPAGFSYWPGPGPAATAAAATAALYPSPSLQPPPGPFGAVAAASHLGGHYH
# Method in brief: (§1)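 Pools of DNA-barcoded human transcription factors, expressed in yeast as GST fusions on glutathione beads and combined with a tag-only sample, were incubated with 200 nmole of a 16-mer random double-stranded DNA library. Incubation took 30 min at room temperature in Tris/NaCl/DTT/glycerol buffer and was followed by washing, 0.1% formaldehyde crosslinking, proximity ligation (BsaI/T4 ligase, 1 h, 37 °C), PCR amplification and sequencing on an Illumina NextSeq500. Binding signal is the ratio of a hexamer's read frequency for a factor to its frequency for the tag-only sample.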
# ETV5 = ETV5 (Homo sapiens, UniProt P41161 1-510); conditions: protein: recombinant; tags: N-terminal GST; dsDNA, one strand shown
# ETV5, sequence (P41161 whole entry): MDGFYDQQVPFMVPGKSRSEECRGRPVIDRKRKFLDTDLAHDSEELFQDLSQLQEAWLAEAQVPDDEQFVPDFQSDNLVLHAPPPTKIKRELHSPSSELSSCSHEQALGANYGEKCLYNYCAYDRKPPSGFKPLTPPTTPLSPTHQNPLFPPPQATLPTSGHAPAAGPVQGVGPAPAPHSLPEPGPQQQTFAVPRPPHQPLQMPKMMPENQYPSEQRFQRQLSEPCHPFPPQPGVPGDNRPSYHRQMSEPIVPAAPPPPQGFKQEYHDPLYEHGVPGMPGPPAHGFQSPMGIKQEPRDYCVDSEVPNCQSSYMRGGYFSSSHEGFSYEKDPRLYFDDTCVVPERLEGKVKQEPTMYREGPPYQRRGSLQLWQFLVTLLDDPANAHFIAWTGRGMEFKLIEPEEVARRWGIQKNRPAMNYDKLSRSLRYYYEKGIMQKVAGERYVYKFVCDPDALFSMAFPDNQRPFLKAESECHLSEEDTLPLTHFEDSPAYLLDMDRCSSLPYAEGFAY
# Method in brief: as §1
# HSF1 = HSF1 (Homo sapiens, UniProt Q00613 1-529); conditions: protein: recombinant; tags: N-terminal GST; chain copies: 3; dsDNA, one strand shown
# HSF1, sequence (Q00613 whole entry): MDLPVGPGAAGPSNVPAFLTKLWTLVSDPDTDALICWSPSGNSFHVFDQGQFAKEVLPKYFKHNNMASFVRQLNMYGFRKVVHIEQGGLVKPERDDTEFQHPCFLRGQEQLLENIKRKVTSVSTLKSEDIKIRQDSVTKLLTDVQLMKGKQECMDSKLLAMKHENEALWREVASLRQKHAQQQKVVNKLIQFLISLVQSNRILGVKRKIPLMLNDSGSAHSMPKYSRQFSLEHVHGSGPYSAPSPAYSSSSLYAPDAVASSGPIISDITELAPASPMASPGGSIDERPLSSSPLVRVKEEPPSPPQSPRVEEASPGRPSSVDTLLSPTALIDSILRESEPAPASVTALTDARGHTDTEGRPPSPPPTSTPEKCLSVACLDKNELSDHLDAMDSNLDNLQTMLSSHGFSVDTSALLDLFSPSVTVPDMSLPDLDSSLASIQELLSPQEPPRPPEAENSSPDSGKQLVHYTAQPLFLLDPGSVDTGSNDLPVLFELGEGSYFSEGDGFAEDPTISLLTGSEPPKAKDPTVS
# Method in brief: as §1
# SPIC = biological target: T2, SPIC (Homo sapiens, UniProt Q8N5J4 1-248); conditions: protein: recombinant; tags: N-terminal GST; dsDNA, one strand shown
# T2 sequence: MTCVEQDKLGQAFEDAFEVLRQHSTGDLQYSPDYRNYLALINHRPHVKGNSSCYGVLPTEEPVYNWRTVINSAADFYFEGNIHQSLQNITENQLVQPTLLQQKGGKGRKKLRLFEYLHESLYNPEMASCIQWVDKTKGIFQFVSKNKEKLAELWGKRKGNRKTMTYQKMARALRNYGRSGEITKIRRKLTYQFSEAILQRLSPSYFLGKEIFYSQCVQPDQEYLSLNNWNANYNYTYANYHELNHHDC
# Method in brief: as §1
# ELF4 = ELF4 (Homo sapiens, UniProt Q99607 1-663); conditions: protein: recombinant; tags: N-terminal GST; dsDNA, one strand shown
# ELF4, sequence (Q99607 whole entry): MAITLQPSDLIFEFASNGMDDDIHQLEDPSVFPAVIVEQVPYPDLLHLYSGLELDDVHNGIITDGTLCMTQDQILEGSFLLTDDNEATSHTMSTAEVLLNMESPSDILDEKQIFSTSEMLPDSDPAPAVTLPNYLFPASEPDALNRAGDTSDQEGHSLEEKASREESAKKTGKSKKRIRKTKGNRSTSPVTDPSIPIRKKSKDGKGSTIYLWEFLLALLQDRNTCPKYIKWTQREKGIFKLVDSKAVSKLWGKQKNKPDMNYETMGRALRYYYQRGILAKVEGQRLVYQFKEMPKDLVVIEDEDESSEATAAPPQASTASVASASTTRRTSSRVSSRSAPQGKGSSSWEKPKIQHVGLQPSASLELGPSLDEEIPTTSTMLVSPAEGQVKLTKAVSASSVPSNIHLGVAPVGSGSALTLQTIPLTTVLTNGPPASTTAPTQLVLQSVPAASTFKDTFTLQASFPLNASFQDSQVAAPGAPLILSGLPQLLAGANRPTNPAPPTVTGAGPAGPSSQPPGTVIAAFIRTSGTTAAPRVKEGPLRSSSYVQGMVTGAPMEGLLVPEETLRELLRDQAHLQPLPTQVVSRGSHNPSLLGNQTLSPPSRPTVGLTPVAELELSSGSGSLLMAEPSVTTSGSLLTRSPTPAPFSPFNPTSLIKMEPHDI
# Method in brief: as §1
# ELK4 = biological target: T3, ELK4 (Homo sapiens, UniProt P28324-2 1-405); conditions: protein: recombinant; tags: N-terminal GST; dsDNA, one strand shown
# T3 sequence: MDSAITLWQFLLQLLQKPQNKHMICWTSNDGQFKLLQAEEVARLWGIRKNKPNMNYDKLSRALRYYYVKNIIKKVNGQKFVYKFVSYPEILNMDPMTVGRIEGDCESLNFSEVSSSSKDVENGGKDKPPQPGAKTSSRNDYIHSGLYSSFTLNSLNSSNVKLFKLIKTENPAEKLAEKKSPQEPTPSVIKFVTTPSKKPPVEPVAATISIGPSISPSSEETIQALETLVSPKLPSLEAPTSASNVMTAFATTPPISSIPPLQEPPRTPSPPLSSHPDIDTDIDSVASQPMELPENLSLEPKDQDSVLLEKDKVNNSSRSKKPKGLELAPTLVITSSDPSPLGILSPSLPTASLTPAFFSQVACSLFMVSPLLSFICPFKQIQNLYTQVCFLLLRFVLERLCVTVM
# Method in brief: as §1
# ETV2 = biological target: T4, ETV2 (Homo sapiens, UniProt O00321 1-342); conditions: protein: recombinant; tags: N-terminal GST; dsDNA, one strand shown
# T4 sequence: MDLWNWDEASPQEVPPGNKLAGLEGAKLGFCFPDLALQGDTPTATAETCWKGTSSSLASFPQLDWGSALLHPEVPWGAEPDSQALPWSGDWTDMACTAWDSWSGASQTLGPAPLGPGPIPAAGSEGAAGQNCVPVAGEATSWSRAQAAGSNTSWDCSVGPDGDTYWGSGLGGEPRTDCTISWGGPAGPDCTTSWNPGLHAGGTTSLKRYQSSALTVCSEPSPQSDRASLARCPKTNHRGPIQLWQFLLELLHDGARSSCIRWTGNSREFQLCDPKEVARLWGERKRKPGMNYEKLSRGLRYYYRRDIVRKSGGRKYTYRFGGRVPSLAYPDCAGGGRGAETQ
# Method in brief: as §1
# ELF3 = biological target: T5, ELF3 (Homo sapiens, UniProt P78545 1-371); conditions: protein: recombinant; tags: N-terminal GST; dsDNA, one strand shown
# T5 sequence: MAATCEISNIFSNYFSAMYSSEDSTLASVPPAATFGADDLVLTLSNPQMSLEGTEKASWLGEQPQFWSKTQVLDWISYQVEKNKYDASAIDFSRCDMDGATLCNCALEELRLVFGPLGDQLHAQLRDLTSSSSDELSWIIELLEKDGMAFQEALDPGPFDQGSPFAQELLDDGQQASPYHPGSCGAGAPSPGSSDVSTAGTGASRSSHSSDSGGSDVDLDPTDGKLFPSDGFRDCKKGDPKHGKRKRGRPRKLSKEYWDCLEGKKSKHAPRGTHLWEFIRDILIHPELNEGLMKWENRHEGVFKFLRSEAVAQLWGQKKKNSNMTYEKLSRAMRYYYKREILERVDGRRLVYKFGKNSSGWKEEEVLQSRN
# Method in brief: as §1
# CRX = CRX (Homo sapiens, UniProt O43186 1-299); conditions: protein: recombinant; tags: N-terminal GST; dsDNA, one strand shown
# CRX, sequence (O43186 whole entry): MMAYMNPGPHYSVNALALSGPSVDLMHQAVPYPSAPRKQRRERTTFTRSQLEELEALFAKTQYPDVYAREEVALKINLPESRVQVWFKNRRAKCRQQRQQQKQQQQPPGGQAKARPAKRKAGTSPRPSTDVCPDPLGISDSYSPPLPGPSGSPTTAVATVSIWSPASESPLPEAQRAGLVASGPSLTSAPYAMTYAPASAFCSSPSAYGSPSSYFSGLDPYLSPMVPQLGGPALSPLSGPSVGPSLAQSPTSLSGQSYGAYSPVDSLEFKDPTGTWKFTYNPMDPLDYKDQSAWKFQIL
# Method in brief: as §1
# ETV1 = ETV1 (Homo sapiens, UniProt P50549 1-477); conditions: protein: recombinant; tags: N-terminal GST; dsDNA, one strand shown
# ETV1, sequence (P50549 whole entry): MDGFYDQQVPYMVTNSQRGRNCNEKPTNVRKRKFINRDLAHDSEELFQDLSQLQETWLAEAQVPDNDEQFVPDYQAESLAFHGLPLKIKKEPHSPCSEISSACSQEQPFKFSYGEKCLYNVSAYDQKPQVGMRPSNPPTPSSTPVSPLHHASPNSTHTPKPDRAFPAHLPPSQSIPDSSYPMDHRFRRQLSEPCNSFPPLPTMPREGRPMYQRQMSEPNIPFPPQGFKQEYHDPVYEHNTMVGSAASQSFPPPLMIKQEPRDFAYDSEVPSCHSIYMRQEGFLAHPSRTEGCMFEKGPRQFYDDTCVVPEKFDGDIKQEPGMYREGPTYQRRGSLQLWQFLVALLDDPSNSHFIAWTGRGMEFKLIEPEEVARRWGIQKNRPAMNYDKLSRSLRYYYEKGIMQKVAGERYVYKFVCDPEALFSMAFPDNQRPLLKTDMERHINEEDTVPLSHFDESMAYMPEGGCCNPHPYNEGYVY
# Method in brief: as §1
# ERF = biological target: T6, ERF (Homo sapiens, UniProt P50548 1-548); conditions: protein: recombinant; tags: N-terminal GST; dsDNA, one strand shown
# T6 sequence: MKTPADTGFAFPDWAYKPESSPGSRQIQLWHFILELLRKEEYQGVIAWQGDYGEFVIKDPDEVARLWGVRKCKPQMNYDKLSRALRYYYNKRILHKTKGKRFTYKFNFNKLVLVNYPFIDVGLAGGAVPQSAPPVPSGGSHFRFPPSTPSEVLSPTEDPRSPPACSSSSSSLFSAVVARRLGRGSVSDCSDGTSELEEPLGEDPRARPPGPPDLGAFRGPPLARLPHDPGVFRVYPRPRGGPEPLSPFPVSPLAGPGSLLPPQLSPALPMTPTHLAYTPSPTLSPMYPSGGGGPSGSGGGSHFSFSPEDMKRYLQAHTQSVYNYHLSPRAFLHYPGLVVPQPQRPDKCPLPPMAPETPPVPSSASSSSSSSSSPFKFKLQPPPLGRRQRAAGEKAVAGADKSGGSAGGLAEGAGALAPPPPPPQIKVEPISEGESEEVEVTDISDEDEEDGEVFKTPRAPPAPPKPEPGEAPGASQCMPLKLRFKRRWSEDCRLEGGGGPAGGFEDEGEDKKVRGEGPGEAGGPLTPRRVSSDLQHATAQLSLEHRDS
# Method in brief: as §1
# ETV3L = biological target: T7, ETV3L (Homo sapiens, UniProt Q6ZN32 1-361); conditions: protein: recombinant; tags: N-terminal GST; dsDNA, one strand shown
# T7 sequence: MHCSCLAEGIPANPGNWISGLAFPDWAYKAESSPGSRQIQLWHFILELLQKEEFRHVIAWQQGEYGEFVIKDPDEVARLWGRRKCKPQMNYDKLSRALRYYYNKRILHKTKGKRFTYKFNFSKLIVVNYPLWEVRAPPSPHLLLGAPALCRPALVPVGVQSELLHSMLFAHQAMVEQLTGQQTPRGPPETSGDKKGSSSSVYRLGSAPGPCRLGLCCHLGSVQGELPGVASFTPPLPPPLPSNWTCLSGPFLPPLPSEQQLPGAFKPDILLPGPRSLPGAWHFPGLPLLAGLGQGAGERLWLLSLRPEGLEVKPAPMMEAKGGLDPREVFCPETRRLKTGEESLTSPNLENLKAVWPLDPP
# Method in brief: as §1
# ETS2 = biological target: T8, ETS2 (Homo sapiens, UniProt P15036 1-469); conditions: protein: recombinant; tags: N-terminal GST; dsDNA, one strand shown
# T8 sequence: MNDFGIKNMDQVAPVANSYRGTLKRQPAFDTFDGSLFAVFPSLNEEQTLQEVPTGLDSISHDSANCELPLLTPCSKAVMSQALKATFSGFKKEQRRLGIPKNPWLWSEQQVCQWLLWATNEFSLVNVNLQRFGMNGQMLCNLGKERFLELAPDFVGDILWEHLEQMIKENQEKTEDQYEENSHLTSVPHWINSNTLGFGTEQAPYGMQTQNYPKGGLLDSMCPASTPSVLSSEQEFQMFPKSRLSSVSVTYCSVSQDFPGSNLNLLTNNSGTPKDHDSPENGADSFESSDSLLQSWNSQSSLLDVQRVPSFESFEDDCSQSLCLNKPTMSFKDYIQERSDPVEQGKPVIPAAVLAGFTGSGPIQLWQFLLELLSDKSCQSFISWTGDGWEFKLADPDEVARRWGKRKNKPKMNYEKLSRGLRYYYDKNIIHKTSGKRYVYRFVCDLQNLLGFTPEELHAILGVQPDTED
# Method in brief: as §1
# SPDEF = biological target: T9, SPDEF (Homo sapiens, UniProt O95238 1-335); conditions: protein: recombinant; tags: N-terminal GST; dsDNA, one strand shown
# T9 sequence: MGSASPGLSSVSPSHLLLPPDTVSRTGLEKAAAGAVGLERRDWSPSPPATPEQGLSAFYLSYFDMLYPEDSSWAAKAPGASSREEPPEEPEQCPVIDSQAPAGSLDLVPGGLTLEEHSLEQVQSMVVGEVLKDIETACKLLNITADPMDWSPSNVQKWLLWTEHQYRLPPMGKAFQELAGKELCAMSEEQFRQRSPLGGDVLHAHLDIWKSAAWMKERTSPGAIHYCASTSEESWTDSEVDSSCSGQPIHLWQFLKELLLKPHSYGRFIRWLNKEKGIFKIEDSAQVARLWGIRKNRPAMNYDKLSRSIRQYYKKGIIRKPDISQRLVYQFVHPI
# Method in brief: as §1
# ETV7 = biological target: T10, ETV7 (Homo sapiens, UniProt Q9Y603 1-341); conditions: protein: recombinant; tags: N-terminal GST; dsDNA, one strand shown
# T10 sequence: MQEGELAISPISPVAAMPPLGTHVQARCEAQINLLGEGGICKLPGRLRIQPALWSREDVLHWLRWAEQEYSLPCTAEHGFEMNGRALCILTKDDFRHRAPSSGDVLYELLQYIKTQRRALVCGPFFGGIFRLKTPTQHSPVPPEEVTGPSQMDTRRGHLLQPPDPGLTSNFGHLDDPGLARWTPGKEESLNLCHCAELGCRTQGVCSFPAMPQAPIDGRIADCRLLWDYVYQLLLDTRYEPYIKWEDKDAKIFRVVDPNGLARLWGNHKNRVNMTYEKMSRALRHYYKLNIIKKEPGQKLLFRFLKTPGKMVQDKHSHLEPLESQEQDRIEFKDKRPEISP
# Method in brief: as §1
# ELF5 = biological target: T11, ELF5 (Homo sapiens, UniProt Q9UKW6-2 1-255); conditions: protein: recombinant; tags: N-terminal GST; dsDNA, one strand shown
# T11 sequence: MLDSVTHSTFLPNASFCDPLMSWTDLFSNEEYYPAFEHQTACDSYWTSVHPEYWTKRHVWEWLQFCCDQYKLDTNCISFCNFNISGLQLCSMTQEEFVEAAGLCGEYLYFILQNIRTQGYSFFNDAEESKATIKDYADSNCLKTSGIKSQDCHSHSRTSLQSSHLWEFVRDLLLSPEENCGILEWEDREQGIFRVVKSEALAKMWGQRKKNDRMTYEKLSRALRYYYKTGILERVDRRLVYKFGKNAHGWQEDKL
# Method in brief: as §1
# ETV3 = biological target: T12, ETV3 (Homo sapiens, UniProt P41162-2 1-143); conditions: protein: recombinant; tags: N-terminal GST; dsDNA, one strand shown
# T12 sequence: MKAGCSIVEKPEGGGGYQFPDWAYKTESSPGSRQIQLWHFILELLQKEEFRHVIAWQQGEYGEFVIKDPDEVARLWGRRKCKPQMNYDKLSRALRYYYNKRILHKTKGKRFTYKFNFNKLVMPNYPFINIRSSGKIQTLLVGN
# Method in brief: as §1
# ETV6 = ETV6 (Homo sapiens, UniProt P41212 1-452); conditions: protein: recombinant; tags: N-terminal GST; dsDNA, one strand shown
# ETV6, sequence (P41212 whole entry): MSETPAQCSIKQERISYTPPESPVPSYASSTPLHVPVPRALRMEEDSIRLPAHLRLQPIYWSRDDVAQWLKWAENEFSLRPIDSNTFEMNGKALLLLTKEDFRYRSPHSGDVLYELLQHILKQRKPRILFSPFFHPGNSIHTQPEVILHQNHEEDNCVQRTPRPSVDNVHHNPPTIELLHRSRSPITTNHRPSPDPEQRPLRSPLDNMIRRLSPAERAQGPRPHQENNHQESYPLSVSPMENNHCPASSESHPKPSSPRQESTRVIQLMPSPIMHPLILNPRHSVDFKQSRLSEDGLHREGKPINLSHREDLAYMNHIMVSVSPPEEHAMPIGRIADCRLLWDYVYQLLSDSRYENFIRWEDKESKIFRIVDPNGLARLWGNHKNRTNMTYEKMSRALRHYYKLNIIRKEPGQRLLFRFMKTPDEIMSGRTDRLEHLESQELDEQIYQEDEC
# Method in brief: as §1
sequence,measurement,setting,value
GCTTAG,binding signal,FEV,"1.08 fold enrichment (6-mer frequency, TF over GST control)"
same,binding signal,ETV5,"1.13 fold enrichment (6-mer frequency, TF over GST control)"
same,binding signal,HSF1,"1.78 fold enrichment (6-mer frequency, TF over GST control)"
same,binding signal,SPIC,"1.12 fold enrichment (6-mer frequency, TF over GST control)"
same,binding signal,ELF4,"1.1 fold enrichment (6-mer frequency, TF over GST control)"
same,binding signal,ELK4,"1.17 fold enrichment (6-mer frequency, TF over GST control)"
same,binding signal,ETV2,"1.08 fold enrichment (6-mer frequency, TF over GST control)"
same,binding signal,ELF3,"1.09 fold enrichment (6-mer frequency, TF over GST control)"
same,binding signal,CRX,"2.49 fold enrichment (6-mer frequency, TF over GST control)"
same,binding signal,ETV1,"1.27 fold enrichment (6-mer frequency, TF over GST control)"
same,binding signal,ERF,"1.2 fold enrichment (6-mer frequency, TF over GST control)"
same,binding signal,ETV3L,"1.12 fold enrichment (6-mer frequency, TF over GST control)"
same,binding signal,ETS2,"1.11 fold enrichment (6-mer frequency, TF over GST control)"
same,binding signal,SPDEF,"1.17 fold enrichment (6-mer frequency, TF over GST control)"
same,binding signal,ETV7,"1.13 fold enrichment (6-mer frequency, TF over GST control)"
same,binding signal,ELF5,"1.01 fold enrichment (6-mer frequency, TF over GST control)"
same,binding signal,ETV3,"1.19 fold enrichment (6-mer frequency, TF over GST control)"
same,binding signal,ETV6,"1.07 fold enrichment (6-mer frequency, TF over GST control)"
